# ChEMBL document CHEMBL4513216, “Probing the Open Global Health Chemical Diversity Library for Multistage-Active Starting Points for Next-Generation Antimalarials” (ACS Infect Dis, 2020)
# The campaign covered roughly 69,000 compounds. About 8,600 (12%) showed an effect of 50% or more. The sample holds strong results, similar compounds and a random draw of the others, so the mix is not that of the screen.
# Test system: Plasmodium berghei
# Experiment: Screen against P. berghei liver stage (PbLuc), transformed with Luciferase, at 10uM
# Format: functional, HepG2
# Conditions: tested at 10 uM
row,SMILES,INHIBITION [%]
1,CC(=O)Nn1c(C)cc(CN2CCCN(Cc3ccncc3)CC2)c1C,20.4
2,CN1CCCC(c2cncc(-c3cccc(C(F)(F)F)c3)n2)C1 (centres undefined),66.6
3,Cc1ccc(NC2CCN(C(=O)c3ccsc3)CC2)nn1,31.8
4,COCCC(=O)N1CCCC(c2n[nH]cc2C)C1 (centres undefined),36
5,c1cnc2c(c1)cc([C@H]1CCCO1)n2CCN1CCOCC1,30.1
6,CC(C)Oc1ncc(C(=O)N2CCC(CC(N)=O)CC2)cc1Cl,16.9
7,CCn1nc(C)c(C(=O)Nc2ccc3c(c2)C(C)(C)C(=O)N3C)c1C,23.4
8,N#Cc1c(Cl)nsc1NCc1ccc(N2CCSCC2)cc1,59.5
9,O=C(CC1CC1)N[C@@H]1CN(C(=O)c2ccsc2)C[C@@H]2CCCO[C@@H]21,63.8
10,O=C1CC2(CCN(C(=O)C3CCCCC3)C2)Nc2ccccc2N1 (centres undefined),28.4
11,Cc1cnc(N2CCC[C@@H]3CN(S(C)(=O)=O)C[C@@H]32)nc1,29.8
12,Cc1ccc(NC2(C(=O)NCCCc3c(C)n[nH]c3C)CCCC2)cc1,-40.9
13,O=C1CN(C(=O)c2cccc(OCc3cscn3)c2)CCN1,61.5
14,Cc1noc(C)c1CN1C[C@@H]2COC[C@@H](CC(=O)N3CCCCO3)[C@@H]2C1,41.6
15,Cc1ccc(N2CCc3ncnc(C)c3CC2)nn1,35.8
16,O=C1CN(C(=O)C2CN(c3ccc(F)cc3)CCO2)CCN1 (centres undefined),-19.925
17,CN(Cc1ccccc1)c1cnn(CC2CCCCO2)c(=O)c1 (centres undefined),28.2
18,CC(C)(CNC(=O)c1ccco1)CNC(=O)c1ccco1,-18.9
19,O=C(CC1Cn2ncnc2NC1=O)Nc1ccc(F)c(F)c1 (centres undefined),26.7
20,Cc1cc(-c2ccc(C(=O)O)cc2)nc(C2CCN(C(C)C)CC2)n1,2.71
21,COCC(=O)N1CCN(S(=O)(=O)c2ccccc2)[C@H]2CS(=O)(=O)C[C@H]21,25.8
22,O=c1cc(N2CCCCC2)cnn1Cc1noc(C2CCCO2)n1 (centres undefined),-27.1
23,CCCC(=O)NC1CCN(c2ccccc2S(=O)(=O)CC)CC1,58.5
24,Cn1ccnc1CN1CCC2(CC1)CC(NC(=O)c1ccccn1)CO2 (centres undefined),28.4
25,Cc1ccc2c(c1)C1(CCNCC1)CC2NCCO (centres undefined),55.7
26,CCC(=O)NC1CCN(c2cccc(CC)c2)CC1,50.4

row,SMILES,INHIBITION [%]
1,O=C(NCCC1CN(C2CCCC2)CCO1)c1cc(=O)[nH]c(=O)[nH]1 (centres undefined),51.5
2,CCNC(=O)C1CCN(Cn2nc(-c3ccc(F)cc3)oc2=O)CC1,30.6
3,CC(C)C(=O)N1CCC2(CC1)NC(=O)c1ccccc12,39.3
4,Cc1cc(NCCN)nc(-c2ccccc2O)n1,17.7
5,COc1ccccc1OCCCN(C)c1cc(C)nc(N)n1,61.2
6,CN(C)C(CNC(=O)c1[nH]nc(C2CC2)c1Br)C1CC1 (centres undefined),-4.15
7,CC(C)CC(=O)NCCCc1cc(N)n(-c2ccccc2)n1,16.6
8,CC(C)c1nc2n(n1)CC(NCc1nc(C3CC3)no1)CC2 (centres undefined),16.8
9,NC(=O)[C@@H]1Cc2ccccc2CN1S(=O)(=O)N1CCCCCC1,32
10,CSCCCN1CC[C@@]2(O)CCN(c3ncccn3)C[C@H]2C1,38.3
11,FC(F)(F)c1ccc2nc([C@H]3CCN(C4CCC4)C3)[nH]c2c1,39.2
12,NCC1CN(c2nc(-c3cccnc3)nc3c2CCNCC3)CCO1 (centres undefined),7.43
13,CCc1cnccc1C(=O)NC1CCN(C(=O)OC)CC1,-7.16
14,CC(=O)N1CCC(c2ccnc(Nc3cc(C(F)(F)F)ccn3)n2)C1 (centres undefined),2.55
15,CN(C)CCN1CCC2[C@@H]1CCN2Cc1ccc2c(c1)OCO2 (some centres undefined),-9.74
16,CCCC(=O)N1CCCCC1c1nccc(C)n1 (centres undefined),20.8
17,COC(=O)N1CCCCC1C(=O)N1CCN(c2ncccc2C)CC1 (centres undefined),12.7
18,CCCOC(=O)c1ccc(-c2ccc(/C=C3\C(=O)NC(=N)N3C)o2)cc1,-18
19,COCCN1CCC(CN(CC2CCCO2)C(=O)CNC(C)=O)CC1 (centres undefined),50.2
20,CN(Cc1cnn(C)c1)C(=O)NCCc1ccc2c(c1)OCCO2,-2.862
21,COC(=O)[C@H]1C[C@@H](O)CCN1S(=O)(=O)c1ccc(F)cc1F,34.2
22,c1cncc(OCCCNC2COc3ccccc3C2)c1 (centres undefined),38.5
23,O=C(Cn1cc(C(=O)O)cn1)Nc1c(Cl)cccc1Cl,22.6
24,Cc1cc(C)cc(C(=O)Nc2cn[nH]c2)c1,7.77
25,CCc1cc(NCCCN(C)C2CCCC2)ncn1,-13.1
26,NC(=O)c1ccc(N2CCN(Cc3ccc(F)cc3Cl)CC2)nn1,81.2

row,SMILES,INHIBITION [%]
1,CCC1(CC)Cc2ccccc2-c2nc(CN(C)C)nc(O)c21,53.7
2,O=C(Nc1ccc(-n2cccn2)cc1)N1CCOCC(O)C1 (centres undefined),53.6
3,COc1ccc2c(c1)CCCN(C(C)C(=O)NC(N)=O)C2 (centres undefined),1.79
4,CC(C)Cc1nc(CN(C)c2cc(C(C)C)nc3ccnn23)no1,-30.6
5,COc1c(C2CCCN2C(=O)c2c(C)noc2C(C)C)c(C)nn1C (centres undefined),35.9
6,CN1CCN(C2CCN(CCCOc3ccc(F)cc3)CC2)C1=O,47
7,CCCn1c(N2CCCCC2)nc2c(C)nn(C)c2c1=O,35.9
8,O=C(NCC(CO)Cc1ccc(Cl)cc1)c1ccncc1F (centres undefined),-11.1
9,Cc1nc(-c2noc3ccc(C(=O)NCCN(C)C)cc23)co1,8.31
10,N#CC(NC(=O)CC(F)(F)F)c1ccsc1 (centres undefined),-3.68
11,CCN1CCC2(CC1)CC(NCc1ccncc1)c1ccccc1O2 (centres undefined),43.9
12,O=C(NC1CCCC1)NC1CCc2[nH]c(=O)ccc2C1 (centres undefined),34.9
13,O=C(c1cc[nH]n1)N(Cc1ccc(F)cc1)CC1CC1,-24
14,CC(C)c1noc(-c2ccc(N(C)C3CCOCC3)nc2)n1,-61.1
15,CN1CCN(c2nsc(-c3ccccc3)c2C#N)CC1,33.3
16,Cc1cc(N(Cc2ccon2)S(C)(=O)=O)ccc1Br,-22.6
17,O=C(NCc1ccco1)N1CCCCC1c1nc(-c2ccncc2)no1 (centres undefined),-31
18,Cc1cnc2n(c1=O)CC(C(=O)NC1CC1)CS2 (centres undefined),-14.6
19,CCC(Nc1cccc(OC)c1)C(=O)NCc1ccc2[nH]c(=O)[nH]c2c1 (centres undefined),-0.27
20,Cc1cc2c(=O)n3c(nc2s1)CCN(Cc1cnn(C)c1C)CC3,24.5
21,Cc1cc2n(n1)CC(CNCc1ccc(-n3ccnc3C)nc1)CN2 (centres undefined),-13.575
22,O=C1CC2(CCN(Cc3ccoc3)C2)CN1c1ccc2c(c1)OCO2 (centres undefined),60.3
23,Cn1cc(S(=O)(=O)NCc2ccsc2)cn1,-17.8
24,c1cc(CN2CCC3(CC2)COC(COCC2CC2)C3)ccn1 (centres undefined),1.9
25,CNC(=O)C1Cn2ccnc2C2(CCN(Cc3cccnc3)CC2)O1 (centres undefined),43.2
26,CCOc1cc(CNC(C)c2sccc2C)ccn1 (centres undefined),66.9

row,SMILES,INHIBITION [%]
1,CCn1nc(C)c(C(C)NC(=O)c2cnc(N(C)C)nc2C)c1C (centres undefined),10.3
2,O=C(c1ccccc1F)N1CCOC(c2nc(-c3ncccn3)no2)C1 (centres undefined),18.9
3,COc1ccc(NCc2nc(=O)n(CCC(C)C)[nH]2)cc1,-27.6
4,CNC(=O)C1(CCCc2ccccn2)CN(Cc2coc(C)n2)C1,14.6
5,CCCc1cc(C(=O)N(C)Cc2ccc(OC)c3ncccc23)n(C)n1,67.9
6,COCCOCC1(CNCc2cccc(OC)c2)C[C@@H](O)[C@@H](O)C1 (some centres undefined),12.4
7,CC1CCCN(Cc2ccc(CNC(=O)NCc3ccon3)cc2)C1 (centres undefined),-18.6
8,Cc1ccccc1S(=O)(=O)NC(=O)CSc1ccc2c(c1)OCCO2,5.65
9,COc1ccccc1OC1CN(C(=O)Cc2c(C)nc(N)nc2C)C1,1.71
10,O=C(O)c1cc(N2C[C@H](NC(=O)C3CCOCC3)[C@@H](C3CC3)C2)ccn1,3.68
11,Cc1cncc(NC(=O)c2ccc(CN3CCCC(C(N)=O)C3)cc2)c1 (centres undefined),23
12,Cc1nn(C)c2cnn(CC(=O)NCc3cccs3)c12,8.49
13,CC(C)CCN1CCN(C(=O)c2cnccn2)CC1,25
14,CN(C)C(=O)N1CCC2(CC(=O)N(c3cccc(C#N)c3)C2)C1 (centres undefined),7.65
15,CS(=O)(=O)N1CCO[C@@H]2CN(C(=O)Cc3cccs3)CC[C@@H]2C1,16.8
16,COc1cccc(OC2CN(C(=O)c3cc(CC(C)C)nn3C)C2)c1,79.2
17,Cc1c[nH]nc1C1CCCCN1C(=O)CCn1nccc1C (centres undefined),57.5
18,NC(=O)c1cc(C2CCCN(CCc3ccccn3)C2)n[nH]1 (centres undefined),28.7
19,CC1CCCCN1C(=O)c1n[nH]c(=O)c2ccccc12 (centres undefined),60.2
20,COC(C)(C)CC(C)NCc1cc(-c2ccco2)on1 (centres undefined),29.2
21,CCC(O)CNc1nccc(-c2ccc(C)nc2C)n1 (centres undefined),-8.9
22,Cc1nn(C)c(N(C)C)c1CNCc1ccc(C(=O)N(C)C)cc1,-19.9
23,NC(=O)CC1CCN(c2cncc(OCc3ccccc3)n2)CC1,12.4
24,Cc1noc(C)c1CN1CCN(C(C)c2nc(C3CC3)no2)CC1 (centres undefined),59
25,COC(=O)CCN1CCCC1c1cccc2c1OCCO2 (centres undefined),15.9
26,COc1cc(OC)c(C2CC(=O)Oc3cc(C)[nH]c(=O)c32)cc1OC (centres undefined),4.07
